Reference: the supplement of paper PMC11732987, “Enantioselective OTUD7B fragment discovery through chemoproteomics screening and high-throughput optimisation” (Communications Chemistry, 2025)

Assays:
Assay in all cases: log2 ratio of Biotin-Ahx-Ub-VS probe labelling (fragment/DMSO); higher = less target engagement (more negative = stronger competition), active = hit call of the paper (q ≤ 0.05, log2 ratio ≤ -1)
Details in all cases: compound concentration: 200 uM; treatment time: 3 h
USP34 = USP34 (UniProt Q70CQ2)
USP34, sequence (Q70CQ2 whole entry, the tested form may be a part): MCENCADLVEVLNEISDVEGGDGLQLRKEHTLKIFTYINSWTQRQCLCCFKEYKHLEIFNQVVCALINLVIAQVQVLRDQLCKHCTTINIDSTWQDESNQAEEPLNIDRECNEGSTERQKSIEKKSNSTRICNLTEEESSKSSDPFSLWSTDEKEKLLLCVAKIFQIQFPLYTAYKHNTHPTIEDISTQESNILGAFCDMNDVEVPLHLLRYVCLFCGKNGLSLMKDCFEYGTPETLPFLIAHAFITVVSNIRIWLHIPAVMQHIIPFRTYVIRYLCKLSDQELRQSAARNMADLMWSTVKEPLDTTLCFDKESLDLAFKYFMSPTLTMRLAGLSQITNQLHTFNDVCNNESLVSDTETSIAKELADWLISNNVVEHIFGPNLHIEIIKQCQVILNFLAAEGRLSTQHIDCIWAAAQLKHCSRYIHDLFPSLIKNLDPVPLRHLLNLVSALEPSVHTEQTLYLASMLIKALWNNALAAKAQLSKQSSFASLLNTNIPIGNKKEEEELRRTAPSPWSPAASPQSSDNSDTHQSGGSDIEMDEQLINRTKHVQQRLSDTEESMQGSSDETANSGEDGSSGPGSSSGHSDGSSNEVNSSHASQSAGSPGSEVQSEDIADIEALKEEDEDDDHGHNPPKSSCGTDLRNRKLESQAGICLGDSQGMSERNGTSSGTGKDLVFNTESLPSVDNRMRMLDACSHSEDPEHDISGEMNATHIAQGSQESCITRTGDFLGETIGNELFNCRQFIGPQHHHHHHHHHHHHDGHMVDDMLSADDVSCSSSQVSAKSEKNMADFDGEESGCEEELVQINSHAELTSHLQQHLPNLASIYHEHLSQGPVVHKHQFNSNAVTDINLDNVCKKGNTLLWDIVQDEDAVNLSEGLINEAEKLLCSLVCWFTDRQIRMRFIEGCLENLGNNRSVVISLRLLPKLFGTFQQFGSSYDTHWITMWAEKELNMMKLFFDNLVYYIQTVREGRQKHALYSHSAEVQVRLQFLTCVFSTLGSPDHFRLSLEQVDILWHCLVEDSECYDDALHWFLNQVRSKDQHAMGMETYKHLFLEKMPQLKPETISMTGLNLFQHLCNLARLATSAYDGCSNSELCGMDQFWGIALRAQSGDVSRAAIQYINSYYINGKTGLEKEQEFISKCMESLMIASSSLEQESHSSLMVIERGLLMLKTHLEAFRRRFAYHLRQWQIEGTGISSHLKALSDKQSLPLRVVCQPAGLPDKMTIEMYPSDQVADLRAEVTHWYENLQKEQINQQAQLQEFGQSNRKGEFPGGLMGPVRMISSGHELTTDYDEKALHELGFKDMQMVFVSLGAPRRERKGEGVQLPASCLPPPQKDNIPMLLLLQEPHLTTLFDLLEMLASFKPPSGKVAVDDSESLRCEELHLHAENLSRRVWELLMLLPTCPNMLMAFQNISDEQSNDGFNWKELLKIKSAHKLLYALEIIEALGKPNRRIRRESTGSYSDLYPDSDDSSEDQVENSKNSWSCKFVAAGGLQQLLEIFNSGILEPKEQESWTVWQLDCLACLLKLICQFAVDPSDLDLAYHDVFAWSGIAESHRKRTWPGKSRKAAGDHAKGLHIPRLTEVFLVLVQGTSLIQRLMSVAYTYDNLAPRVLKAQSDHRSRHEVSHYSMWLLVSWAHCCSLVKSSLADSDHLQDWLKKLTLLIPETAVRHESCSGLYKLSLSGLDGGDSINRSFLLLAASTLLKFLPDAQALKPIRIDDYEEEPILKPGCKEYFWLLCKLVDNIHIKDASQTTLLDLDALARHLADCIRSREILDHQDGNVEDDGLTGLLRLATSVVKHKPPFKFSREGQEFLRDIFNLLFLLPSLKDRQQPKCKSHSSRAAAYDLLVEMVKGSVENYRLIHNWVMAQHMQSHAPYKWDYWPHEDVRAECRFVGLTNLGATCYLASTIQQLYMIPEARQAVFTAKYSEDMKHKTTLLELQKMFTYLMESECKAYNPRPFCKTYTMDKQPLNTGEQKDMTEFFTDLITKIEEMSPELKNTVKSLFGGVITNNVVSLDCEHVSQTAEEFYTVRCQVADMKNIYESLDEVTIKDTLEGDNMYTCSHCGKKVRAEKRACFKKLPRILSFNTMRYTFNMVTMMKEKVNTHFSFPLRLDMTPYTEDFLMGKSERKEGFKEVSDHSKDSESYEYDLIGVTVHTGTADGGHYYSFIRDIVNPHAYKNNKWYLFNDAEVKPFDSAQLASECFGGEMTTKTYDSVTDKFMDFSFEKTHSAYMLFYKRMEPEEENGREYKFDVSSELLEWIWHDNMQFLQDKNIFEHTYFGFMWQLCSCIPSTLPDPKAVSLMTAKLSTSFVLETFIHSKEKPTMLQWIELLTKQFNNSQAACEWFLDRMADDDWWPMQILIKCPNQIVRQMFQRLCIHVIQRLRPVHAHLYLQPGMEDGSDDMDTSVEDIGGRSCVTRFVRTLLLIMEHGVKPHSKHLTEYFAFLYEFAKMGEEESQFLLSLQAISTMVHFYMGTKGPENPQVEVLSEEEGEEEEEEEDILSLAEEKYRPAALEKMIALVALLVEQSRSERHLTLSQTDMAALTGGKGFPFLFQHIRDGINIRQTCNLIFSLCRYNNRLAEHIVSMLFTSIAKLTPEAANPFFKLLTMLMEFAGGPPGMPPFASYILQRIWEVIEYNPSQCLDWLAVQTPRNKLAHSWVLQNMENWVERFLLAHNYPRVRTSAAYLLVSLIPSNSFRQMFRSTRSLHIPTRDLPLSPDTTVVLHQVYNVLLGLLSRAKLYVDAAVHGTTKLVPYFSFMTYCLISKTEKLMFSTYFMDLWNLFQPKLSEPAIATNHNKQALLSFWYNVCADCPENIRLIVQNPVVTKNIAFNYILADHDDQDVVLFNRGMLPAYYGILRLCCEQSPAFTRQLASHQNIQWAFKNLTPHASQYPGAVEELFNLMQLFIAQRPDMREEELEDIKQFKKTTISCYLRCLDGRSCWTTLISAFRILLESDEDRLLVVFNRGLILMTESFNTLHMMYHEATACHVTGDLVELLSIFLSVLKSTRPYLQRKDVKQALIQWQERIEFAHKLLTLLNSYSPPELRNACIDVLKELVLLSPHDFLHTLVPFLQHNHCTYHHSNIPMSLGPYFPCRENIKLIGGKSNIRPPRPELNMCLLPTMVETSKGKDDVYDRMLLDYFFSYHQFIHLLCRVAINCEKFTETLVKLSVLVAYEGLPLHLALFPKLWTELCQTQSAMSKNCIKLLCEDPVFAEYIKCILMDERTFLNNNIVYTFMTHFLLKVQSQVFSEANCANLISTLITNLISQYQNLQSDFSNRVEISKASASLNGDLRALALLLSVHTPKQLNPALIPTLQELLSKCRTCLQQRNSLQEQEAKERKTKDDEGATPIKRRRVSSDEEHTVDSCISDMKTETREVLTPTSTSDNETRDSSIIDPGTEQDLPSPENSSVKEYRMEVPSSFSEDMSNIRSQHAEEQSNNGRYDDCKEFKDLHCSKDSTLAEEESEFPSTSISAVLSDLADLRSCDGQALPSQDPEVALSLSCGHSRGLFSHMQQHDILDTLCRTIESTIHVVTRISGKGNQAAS
In short: (§1)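 Each value is an average log2 ratio of fragment to vehicle, tested by unpaired t-test. The underlying Spectronaut label-free quantities were global-median-normalised, and only proteins with ≥2 unique peptides were included. Triplicate HEK293T lysate samples (495 µg) were exposed to fragment at 200 µM or vehicle for 3 h, then to Biotin-Ahx-Ub-VS at 0.5 µM final for 1 h, before NeutrAvidin enrichment of labelled DUBs, LysC and trypsin digestion, and diaPASEF LC-MS/MS.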

USP36 = biological target: T1, USP36 (UniProt Q9P275)
T1 sequence (whole entry): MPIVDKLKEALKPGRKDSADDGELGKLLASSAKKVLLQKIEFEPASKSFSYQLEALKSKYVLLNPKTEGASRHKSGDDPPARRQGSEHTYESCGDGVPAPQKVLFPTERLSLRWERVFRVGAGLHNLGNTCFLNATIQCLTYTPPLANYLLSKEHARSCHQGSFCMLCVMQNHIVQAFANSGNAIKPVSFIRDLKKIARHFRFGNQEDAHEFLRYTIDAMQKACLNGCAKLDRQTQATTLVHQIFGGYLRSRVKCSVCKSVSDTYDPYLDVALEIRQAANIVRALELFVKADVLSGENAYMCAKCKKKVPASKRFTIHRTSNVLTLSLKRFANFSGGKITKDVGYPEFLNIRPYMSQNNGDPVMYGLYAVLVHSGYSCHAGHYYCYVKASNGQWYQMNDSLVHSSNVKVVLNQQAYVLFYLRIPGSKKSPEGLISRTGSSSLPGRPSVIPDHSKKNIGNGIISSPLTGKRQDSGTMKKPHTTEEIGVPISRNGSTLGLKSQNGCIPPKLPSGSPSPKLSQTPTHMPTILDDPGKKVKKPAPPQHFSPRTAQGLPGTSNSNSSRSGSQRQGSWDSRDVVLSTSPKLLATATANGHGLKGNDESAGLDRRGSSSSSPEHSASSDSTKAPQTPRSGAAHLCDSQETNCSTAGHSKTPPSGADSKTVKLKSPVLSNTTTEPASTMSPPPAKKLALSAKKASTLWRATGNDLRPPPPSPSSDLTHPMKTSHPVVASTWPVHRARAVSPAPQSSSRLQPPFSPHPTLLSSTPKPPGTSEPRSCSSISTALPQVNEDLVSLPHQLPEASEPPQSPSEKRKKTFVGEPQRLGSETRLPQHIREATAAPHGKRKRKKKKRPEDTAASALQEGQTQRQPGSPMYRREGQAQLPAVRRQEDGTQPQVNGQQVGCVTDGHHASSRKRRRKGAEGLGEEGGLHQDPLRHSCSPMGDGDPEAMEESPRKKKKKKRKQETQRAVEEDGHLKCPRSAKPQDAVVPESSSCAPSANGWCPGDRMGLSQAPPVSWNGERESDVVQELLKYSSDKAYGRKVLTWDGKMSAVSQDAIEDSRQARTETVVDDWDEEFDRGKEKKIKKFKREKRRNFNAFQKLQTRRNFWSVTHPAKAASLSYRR
In short: as §1

USP38 = biological target: T2, USP38 (UniProt Q8NB14)
T2 sequence (whole entry): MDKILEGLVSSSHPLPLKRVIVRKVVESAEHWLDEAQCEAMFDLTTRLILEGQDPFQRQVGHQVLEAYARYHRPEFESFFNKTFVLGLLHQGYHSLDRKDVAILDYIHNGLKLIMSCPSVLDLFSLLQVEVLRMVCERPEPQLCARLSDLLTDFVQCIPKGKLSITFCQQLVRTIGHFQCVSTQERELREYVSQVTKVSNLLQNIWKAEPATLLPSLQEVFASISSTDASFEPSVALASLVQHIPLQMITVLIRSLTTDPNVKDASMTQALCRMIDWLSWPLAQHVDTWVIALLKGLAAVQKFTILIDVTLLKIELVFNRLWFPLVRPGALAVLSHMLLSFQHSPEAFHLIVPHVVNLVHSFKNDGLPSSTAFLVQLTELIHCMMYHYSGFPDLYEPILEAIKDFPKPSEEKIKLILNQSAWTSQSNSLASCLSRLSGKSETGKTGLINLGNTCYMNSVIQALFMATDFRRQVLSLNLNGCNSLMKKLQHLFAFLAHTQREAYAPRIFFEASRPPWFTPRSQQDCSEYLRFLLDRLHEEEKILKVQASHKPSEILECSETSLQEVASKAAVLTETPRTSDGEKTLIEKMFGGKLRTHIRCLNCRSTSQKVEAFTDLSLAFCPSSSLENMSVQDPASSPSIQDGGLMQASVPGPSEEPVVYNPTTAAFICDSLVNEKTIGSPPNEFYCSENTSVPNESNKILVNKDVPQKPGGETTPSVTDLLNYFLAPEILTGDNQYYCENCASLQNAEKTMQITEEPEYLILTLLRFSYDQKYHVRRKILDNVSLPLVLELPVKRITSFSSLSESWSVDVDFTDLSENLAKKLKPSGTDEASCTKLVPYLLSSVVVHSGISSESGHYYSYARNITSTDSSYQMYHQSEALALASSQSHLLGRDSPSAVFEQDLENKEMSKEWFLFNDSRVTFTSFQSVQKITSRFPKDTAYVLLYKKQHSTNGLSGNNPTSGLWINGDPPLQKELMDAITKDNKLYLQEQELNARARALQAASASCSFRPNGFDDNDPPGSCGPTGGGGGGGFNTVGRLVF
In short: as §1

USP39 = biological target: T3, USP39 (UniProt Q53GS9)
T3 sequence (whole entry): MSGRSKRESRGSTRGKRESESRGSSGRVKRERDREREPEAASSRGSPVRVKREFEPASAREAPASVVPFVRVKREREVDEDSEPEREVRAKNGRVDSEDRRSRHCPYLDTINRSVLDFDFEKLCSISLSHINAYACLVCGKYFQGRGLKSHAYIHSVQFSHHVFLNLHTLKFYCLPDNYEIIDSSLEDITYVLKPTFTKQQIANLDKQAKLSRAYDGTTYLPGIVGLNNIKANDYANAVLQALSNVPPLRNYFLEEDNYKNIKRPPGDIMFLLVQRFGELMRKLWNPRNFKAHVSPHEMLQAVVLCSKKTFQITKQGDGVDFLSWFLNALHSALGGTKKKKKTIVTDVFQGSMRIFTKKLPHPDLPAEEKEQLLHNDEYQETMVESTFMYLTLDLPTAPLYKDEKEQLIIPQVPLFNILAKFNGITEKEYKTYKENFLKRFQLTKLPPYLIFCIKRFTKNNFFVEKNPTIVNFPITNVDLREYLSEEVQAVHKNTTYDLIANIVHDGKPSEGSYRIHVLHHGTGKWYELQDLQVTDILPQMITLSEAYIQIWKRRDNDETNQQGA
In short: as §1

USP4 = biological target: T4, USP4 (UniProt Q13107)
T4 sequence (whole entry): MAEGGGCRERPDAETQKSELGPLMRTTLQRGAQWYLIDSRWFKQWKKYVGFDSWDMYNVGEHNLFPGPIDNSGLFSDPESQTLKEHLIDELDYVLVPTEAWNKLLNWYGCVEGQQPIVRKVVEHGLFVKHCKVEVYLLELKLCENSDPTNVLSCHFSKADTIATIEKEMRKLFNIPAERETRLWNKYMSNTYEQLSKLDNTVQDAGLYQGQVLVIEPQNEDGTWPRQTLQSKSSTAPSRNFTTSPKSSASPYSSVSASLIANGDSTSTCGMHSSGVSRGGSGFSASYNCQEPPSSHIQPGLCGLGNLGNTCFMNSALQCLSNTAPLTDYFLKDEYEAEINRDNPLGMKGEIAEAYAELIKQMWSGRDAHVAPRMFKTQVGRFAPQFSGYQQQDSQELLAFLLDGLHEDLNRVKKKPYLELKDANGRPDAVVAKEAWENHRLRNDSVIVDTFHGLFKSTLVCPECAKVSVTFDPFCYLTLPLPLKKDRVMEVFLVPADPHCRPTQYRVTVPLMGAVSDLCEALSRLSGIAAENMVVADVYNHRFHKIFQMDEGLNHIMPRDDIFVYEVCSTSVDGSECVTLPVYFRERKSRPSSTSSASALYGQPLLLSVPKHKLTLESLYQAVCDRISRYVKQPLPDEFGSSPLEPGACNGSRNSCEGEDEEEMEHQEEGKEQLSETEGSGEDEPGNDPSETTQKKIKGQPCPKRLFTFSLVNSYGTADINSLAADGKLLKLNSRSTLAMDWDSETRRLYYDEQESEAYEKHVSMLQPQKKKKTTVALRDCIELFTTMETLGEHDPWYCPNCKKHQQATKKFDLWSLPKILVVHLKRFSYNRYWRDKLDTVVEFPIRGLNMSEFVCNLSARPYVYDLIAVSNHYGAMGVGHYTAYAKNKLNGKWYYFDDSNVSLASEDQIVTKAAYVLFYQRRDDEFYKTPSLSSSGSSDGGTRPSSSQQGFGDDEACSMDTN
In short: as §1

Measured: log2 ratio of Biotin-Ahx-Ub-VS probe labelling

CCN(C(=O)CCl)C1CCS(=O)(=O)C1 (stereo not given)
inactive: USP34 -0.11 | USP36 -0.152 | USP38 -0.0197 | USP39 -0.0969 | USP4 0.159
